From PubChem BioAssay (Tox21) come the findings set out here.

Several values for one entry are separate records, joined by “and”; a condition that tells them apart may be missing. Identical values can stand only once. Results filed as inconclusive are left out. More than one record can exist for a structure, and the calls need not agree. Activity calls are given as the source filed them. Unless noted, calls come from the whole dose curve; as a rule, active = well fitted curve in the direction sought with a large enough effect in the repeat runs; inconclusive = weak or mixed curves; inactive = no such curve, though single readings can be large; an effect the other way counts as inactive or inconclusive.

In test [1] the target is Acetylcholinesterase (Homo sapiens) (UniProt P22303). In words: Acetylcholinesterase (AChE) small molecule antagonists: enzyme-based qHTS assay (AID 1347397; calls by dose curve; note: nearly all actives have a fitted effect of over 55% in size). Particulars: Potency: AChE enzyme activity inhibition; outcome: AChE enzyme activity inhibition. The method, boiled down: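 Colorimetric DTNB readout of acetylthiocholine hydrolysis, 10 min at room temperature, after 30 min room-temperature exposure of 50 mU/mL recombinant human enzyme to compound; DMSO vehicle control.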
Sequence of Acetylcholinesterase (Homo sapiens) (P22303 whole entry, looked up): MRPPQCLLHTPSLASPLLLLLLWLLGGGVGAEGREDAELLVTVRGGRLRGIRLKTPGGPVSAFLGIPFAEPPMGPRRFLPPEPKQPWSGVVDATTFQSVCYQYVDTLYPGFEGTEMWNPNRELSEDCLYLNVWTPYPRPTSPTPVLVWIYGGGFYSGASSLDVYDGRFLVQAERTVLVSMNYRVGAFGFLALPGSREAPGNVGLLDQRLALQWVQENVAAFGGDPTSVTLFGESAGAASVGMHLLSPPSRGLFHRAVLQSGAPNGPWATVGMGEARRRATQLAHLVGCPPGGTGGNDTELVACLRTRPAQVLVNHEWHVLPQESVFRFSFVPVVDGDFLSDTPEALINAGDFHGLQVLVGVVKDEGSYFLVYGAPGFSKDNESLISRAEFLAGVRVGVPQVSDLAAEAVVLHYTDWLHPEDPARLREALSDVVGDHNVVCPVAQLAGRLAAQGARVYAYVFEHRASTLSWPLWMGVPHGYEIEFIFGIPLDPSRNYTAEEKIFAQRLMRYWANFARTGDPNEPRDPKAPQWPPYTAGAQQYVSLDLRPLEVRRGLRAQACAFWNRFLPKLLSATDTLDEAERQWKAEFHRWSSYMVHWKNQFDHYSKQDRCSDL

Test [2] shares this target. Briefly: Acetylcholinesterase (AChE) small molecule antagonists: fluorescence cell-based qHTS assay (AID 1347398; calls by dose curve; note: nearly all actives have a fitted effect of over 50% in size). Conditions: Potency: AChE activity; outcome: AChE activity. The method, boiled down:
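Cellular AChE activity read as thiocholine from acetylthiocholine hydrolysis, detected by Thiolite Green fluorescence at 490/520 nm after 40 min at room temperature. Compounds were pre-incubated 30 min at 37 C on adherent SH-SY5Y cells.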

For test [3] the target is unchanged. In words: Acetylcholinesterase (AChE) small molecule antagonists: enzyme-based qHTS assay with human liver microsomes (AID 1347399; calls by dose curve; note: nearly all actives have a fitted effect of over 60% in size). Particulars: Potency: qHTS inhibition; outcome: qHTS inhibition. The method, boiled down: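 Recombinant human AChE (50 mU/mL in the enzyme mix) and human liver microsomes (0.25 mg/mL final) were preincubated with compound and NADPH (0.25 mg/mL final) for 30 min at 37 C. Acetylthiocholine/DTNB was then added; thiocholine was read colorimetrically after 10 min at room temperature.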

In test [4] the target is Cytochrome P450 2D6 (Homo sapiens) (UniProt P10635). Briefly: Cytochrome P450 Family 2 Subfamily D Member 6 (CYP2D6) small molecule antagonists: luciferase reporter qHTS assay (AID 1671196). Note: nearly all actives have a fitted effect of over 50% in size. The method, boiled down:
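Enzyme and proluciferin substrate were first combined with test chemical for 10 min at room temperature. Adding NADPH regeneration solution started a 1 h reaction, stopped with luciferin detection reagent and read by luminescence 20 min later.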

In test [5] the target is Cytochrome P450 2C19 (Homo sapiens) (UniProt P33261). In words: Cytochrome P450 Family 2 Subfamily C Member 19 (CYP2C19) small molecule antagonists: luciferase reporter qHTS assay (AID 1671197). Note: nearly all actives have a fitted effect of over 65% in size. The method, boiled down:
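P450-Glo CYP2C19 screening system; proluciferin substrate; DMSO compound stocks; 10 min RT preincubation; NADPH regeneration, 1 h at 37C; luciferin detection reagent, 20 min RT; luminescence as RLU.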

The target of test [6] is Cytochrome P450 1A2 (Homo sapiens) (UniProt P05177). In words: Cytochrome P450 Family 1 Subfamily A Member 2 (CYP1A2) small molecule antagonists: luciferase reporter qHTS assay (AID 1671199). Note: nearly all actives have a fitted effect of over 50% in size. The method, boiled down:
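Compounds were incubated with CYP1A2 and a luminogenic proluciferin substrate for 10 min at room temperature before the reaction was started with NADPH regeneration solution. After 1 h, detection reagent was added and light output, proportional to CYP activity, was recorded.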

Test [7] addresses Voltage-gated inwardly rectifying potassium channel KCNH2 (Homo sapiens) (UniProt Q12809). Briefly: Human Ether-a-go-go-Related Gene (hERG) channel small molecule antagonists: fluorescence cell-based qHTS assay (AID 1671200). Note: nearly all actives have a fitted effect of over 50% in size. The method, boiled down: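 Kinetic two-minute fluorescence traces, sampled at 1 s, were collected following thallium stimulus of U2OS cells (1000 per well) that had been cultured overnight at 37 C and loaded with FluxOR II.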

Test [8] addresses Cytochrome P450 3A4 (Homo sapiens) (UniProt P08684). Briefly: Cytochrome P450 Family 3 Subfamily A Member 4 (CYP3A4) small molecule antagonists: luciferase reporter qHTS assay (AID 1671201). Note: nearly all actives have a fitted effect of over 50% in size. The method, boiled down: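 Proluciferin-to-luciferin conversion by CYP3A4, NADPH-regenerated, 1 h RT; luminescence read as RLU. Ketoconazole as control.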
Test [9] has as its target Cytochrome P450 2C9 (Homo sapiens) (UniProt P11712). Briefly: Cytochrome P450 Family 2 Subfamily C Member 9 (CYP2C9) small molecule antagonists: luciferase reporter qHTS assay (AID 1671198). Note: nearly all actives have a fitted effect of over 50% in size. The method, boiled down:
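Enzyme-substrate mix preincubated with compound 10 min at room temperature; reaction started with NADPH regeneration solution, 1 h 37C. Luminescent luciferin product read after 20 min detection reagent.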
Potency is the fitted concentration of half-maximal effect.

Sequence of Voltage-gated inwardly rectifying potassium channel KCNH2 (Homo sapiens) (Q12809 whole entry, looked up): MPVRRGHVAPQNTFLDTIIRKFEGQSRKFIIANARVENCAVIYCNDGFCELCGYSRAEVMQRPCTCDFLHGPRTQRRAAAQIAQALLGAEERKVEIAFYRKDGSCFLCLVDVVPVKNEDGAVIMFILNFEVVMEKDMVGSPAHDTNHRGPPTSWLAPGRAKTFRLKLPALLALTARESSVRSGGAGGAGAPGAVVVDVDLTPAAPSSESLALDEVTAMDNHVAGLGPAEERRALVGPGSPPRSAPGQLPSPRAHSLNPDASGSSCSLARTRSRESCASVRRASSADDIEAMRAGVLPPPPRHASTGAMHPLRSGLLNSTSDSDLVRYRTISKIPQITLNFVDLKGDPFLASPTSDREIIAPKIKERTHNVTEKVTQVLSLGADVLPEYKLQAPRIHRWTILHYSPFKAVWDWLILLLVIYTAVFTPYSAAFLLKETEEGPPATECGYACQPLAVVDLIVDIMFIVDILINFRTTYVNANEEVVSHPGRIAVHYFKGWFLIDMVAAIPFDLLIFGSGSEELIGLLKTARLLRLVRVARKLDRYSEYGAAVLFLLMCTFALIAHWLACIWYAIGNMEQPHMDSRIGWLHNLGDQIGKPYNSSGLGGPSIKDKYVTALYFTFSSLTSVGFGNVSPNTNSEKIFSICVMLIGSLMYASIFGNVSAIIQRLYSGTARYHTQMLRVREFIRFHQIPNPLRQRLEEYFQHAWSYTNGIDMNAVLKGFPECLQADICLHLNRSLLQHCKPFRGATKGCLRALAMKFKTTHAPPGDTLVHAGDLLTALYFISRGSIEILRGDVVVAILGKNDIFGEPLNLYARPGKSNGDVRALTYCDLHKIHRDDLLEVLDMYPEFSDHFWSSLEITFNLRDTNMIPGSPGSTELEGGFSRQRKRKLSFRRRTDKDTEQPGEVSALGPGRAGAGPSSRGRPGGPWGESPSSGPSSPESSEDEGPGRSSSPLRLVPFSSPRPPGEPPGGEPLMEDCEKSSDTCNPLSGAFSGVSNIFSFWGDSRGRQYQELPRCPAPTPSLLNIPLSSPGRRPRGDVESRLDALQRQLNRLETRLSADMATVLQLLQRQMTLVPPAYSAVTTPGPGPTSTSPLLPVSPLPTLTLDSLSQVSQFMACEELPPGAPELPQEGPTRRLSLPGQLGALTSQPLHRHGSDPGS
Sequence of Cytochrome P450 1A2 (Homo sapiens) (P05177 whole entry, looked up): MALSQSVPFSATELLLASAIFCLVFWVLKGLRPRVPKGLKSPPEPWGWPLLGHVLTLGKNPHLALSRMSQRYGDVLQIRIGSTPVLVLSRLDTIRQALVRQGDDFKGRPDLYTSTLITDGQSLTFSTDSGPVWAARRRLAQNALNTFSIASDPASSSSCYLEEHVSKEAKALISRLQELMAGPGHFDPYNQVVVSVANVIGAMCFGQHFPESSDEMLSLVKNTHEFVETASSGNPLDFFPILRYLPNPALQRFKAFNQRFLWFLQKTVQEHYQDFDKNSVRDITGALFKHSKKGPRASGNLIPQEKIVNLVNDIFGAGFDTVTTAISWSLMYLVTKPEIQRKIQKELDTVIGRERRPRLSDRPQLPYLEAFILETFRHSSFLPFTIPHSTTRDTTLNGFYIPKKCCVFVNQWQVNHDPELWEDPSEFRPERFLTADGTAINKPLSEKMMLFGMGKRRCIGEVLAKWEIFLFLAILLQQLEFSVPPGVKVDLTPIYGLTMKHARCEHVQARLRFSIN
Sequence of Cytochrome P450 3A4 (Homo sapiens) (P08684 whole entry, looked up): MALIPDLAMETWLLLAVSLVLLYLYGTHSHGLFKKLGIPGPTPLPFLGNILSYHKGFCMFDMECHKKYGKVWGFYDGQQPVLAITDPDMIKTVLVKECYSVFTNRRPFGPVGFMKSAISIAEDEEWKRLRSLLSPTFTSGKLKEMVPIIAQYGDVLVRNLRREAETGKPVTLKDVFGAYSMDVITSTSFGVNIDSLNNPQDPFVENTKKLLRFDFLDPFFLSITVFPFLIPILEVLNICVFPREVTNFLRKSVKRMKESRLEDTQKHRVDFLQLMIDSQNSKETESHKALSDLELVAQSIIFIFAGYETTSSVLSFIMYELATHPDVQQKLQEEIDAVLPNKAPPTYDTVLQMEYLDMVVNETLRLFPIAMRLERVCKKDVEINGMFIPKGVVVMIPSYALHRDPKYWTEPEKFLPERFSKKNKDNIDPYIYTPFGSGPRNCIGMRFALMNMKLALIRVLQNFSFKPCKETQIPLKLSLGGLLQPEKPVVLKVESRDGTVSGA
Sequence of Cytochrome P450 2D6 (Homo sapiens) (P10635 whole entry, looked up): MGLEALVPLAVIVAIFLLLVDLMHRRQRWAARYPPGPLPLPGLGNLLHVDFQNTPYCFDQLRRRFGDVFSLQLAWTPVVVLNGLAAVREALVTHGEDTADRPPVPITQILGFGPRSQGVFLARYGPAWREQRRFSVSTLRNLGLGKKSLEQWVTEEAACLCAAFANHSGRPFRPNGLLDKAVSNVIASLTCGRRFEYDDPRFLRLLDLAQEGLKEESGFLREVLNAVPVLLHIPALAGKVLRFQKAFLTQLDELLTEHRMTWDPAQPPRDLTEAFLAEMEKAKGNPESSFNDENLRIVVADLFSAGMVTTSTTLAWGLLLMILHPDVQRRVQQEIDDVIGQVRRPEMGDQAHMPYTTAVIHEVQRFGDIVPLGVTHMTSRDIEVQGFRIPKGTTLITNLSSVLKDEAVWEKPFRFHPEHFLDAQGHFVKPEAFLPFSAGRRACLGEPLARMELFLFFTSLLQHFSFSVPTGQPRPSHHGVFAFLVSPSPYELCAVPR
Sequence of Cytochrome P450 2C9 (Homo sapiens) (P11712 whole entry, looked up): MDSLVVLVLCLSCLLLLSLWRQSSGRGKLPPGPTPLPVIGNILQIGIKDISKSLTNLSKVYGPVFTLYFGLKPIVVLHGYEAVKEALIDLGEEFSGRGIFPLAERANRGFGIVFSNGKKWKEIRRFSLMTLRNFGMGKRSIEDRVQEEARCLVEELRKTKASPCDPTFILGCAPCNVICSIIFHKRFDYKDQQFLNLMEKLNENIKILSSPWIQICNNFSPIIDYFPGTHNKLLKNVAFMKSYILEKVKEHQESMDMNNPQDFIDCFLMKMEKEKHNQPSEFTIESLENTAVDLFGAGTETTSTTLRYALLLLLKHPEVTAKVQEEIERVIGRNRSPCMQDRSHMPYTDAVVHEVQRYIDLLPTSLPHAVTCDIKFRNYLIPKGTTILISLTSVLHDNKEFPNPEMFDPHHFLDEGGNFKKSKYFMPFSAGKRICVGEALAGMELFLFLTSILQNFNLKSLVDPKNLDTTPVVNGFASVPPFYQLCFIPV
Sequence of Cytochrome P450 2C19 (Homo sapiens) (P33261 whole entry, looked up): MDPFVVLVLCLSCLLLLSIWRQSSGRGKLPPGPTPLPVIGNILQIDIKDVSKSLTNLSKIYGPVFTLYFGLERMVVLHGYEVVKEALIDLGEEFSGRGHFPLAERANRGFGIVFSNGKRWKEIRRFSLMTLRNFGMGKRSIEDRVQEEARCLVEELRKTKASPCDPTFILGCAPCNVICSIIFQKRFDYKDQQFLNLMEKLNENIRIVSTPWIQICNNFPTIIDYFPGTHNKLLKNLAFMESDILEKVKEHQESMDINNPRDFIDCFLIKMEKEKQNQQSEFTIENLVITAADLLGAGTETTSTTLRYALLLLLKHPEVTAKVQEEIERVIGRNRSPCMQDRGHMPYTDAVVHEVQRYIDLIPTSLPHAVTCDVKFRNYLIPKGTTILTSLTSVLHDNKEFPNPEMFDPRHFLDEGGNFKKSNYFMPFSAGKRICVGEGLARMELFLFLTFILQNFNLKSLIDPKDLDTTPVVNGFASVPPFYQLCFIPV

Consider `CN1C[C@H](C(=O)N[C@]2(C)O[C@@]3(O)[C@@H]4CCCN4C(=O)[C@H](Cc4ccccc4)N3C2=O)C=C2c3cccc4[nH]cc(c34)C[C@H]21`, for which the Potency in [1] is 5.67 µM (active); in test [2] it was 0.505 µM (active); in test [4] it was 28.4 µM (active) and inactive; in test [5], 28.4 µM (active) and 18.6 µM (active); in test [6] it was 20.1 µM (active); in test [7], 22 µM (active). Besides, the Potency result in test [3] is “inactive”.
As for `COC(=O)Cc1ccccc1`, the Potency result in [1], in test [2], in test [3], in [4], in test [5] and in [6] was “inactive” each time. Besides, the Potency result in test [7] and in [8] was “inactive” throughout.
Turning to `C=CCc1ccccc1O`, the Potency result in [1], in test [2], in test [3], in test [4], in test [5] and in test [7] was “inactive” in each case. Besides, the Potency entry in test [8] was “inactive”. Also, the Potency in [6] is 31.7 µM (active).
As to `CC(Oc1cccc(Cl)c1)C(=O)O` (centres undefined), the Potency entry in test [1], in test [2], in test [3], in test [4], in [5] and in [6] was “inactive” each time. For the same compound, the Potency entry in test [7] and in [8] was “inactive” each time.
As for `FC(Cl)(Cl)C(F)(Cl)Cl`, the Potency entry in [1], in test [2], in [3], in test [4], in test [5] and in [9] was “inactive” in each case. Moreover, the Potency result in test [7] and in [8] was “inactive” throughout.
In the case of `C[C@H]1O[C@H](OC2[C@@H](O)[C@@H](O)C(O)[C@H](O)[C@H]2O)[C@@H](N)C[C@@H]1N=C(N)C(=O)O` (some centres undefined), the Potency result in [1], in test [2], in [3], in [4], in test [5] and in [9] was “inactive” each time. Also, the Potency entry in [7] and in test [8] was “inactive” throughout.
In the case of `C=CCSSCC=C`, the Potency entry in test [1], in test [2], in test [3], in [4], in test [7] and in test [8] was “inactive” each time. For the same compound, the Potency is 7.96 µM (active) in [5] and 31.7 µM (active) in [6].
Turning to `C=CCOC(=O)C(C)(C)OC(=O)c1cc(-n2c(=O)cc(C(F)(F)F)n(C)c2=O)ccc1Cl`, the Potency entry in test [1], in [2], in test [3] and in test [7] was “inactive” each time. The Potency was 27.7 µM (active) in test [4], 49.3 µM (active) in test [5], 15.6 µM (active) in test [9] and 0.553 µM (active) in test [8].
Turning to `CCCCCCCCP(=O)(O)O`, the Potency result in test [1], in [2], in test [3], in test [4], in [5] and in test [9] was “inactive” each time. Moreover, the Potency result in test [7] and in [8] was “inactive” throughout.
Regarding `CCC1CCC(=O)O1` (centres undefined), the Potency result in [1], in test [2], in test [3], in test [4], in test [9] and in test [7] was “inactive” each time. Further, the Potency entry in test [8] is “inactive”. The Potency in test [5] was 45.2 µM (active).
As to `CN1C(=O)CN=C(c2ccccc2)c2cc([N+](=O)[O-])ccc21`, the Potency result in test [1], in [2], in test [3], in test [4], in test [5] and in test [6] was “inactive” in each case. Besides, the Potency entry in [7] and in test [8] was “inactive” each time.
On to `ClCc1ccccc1Cl`, for which the Potency result in test [1], in test [2], in [3], in test [4], in test [5] and in test [9] was “inactive” each time. Further, the Potency entry in test [7] and in test [8] was “inactive” throughout.
In the case of `COC1CC(=C(c2cccs2)c2cccs2)C[N+](C)(C)C1` (centres undefined), the Potency entry in test [1], in [2], in test [3], in test [5], in test [9] and in [6] was “inactive” in each case. Besides, in test [8], the Potency result is “inactive”. Moreover, in test [4], the Potency was 0.309 µM (active).
Consider `C[N+](C)(C)CC1CO1` (centres undefined), for which the Potency entry in test [1], in test [2], in test [3], in test [4], in test [5] and in test [9] was “inactive” throughout. Further, the Potency entry in test [7] and in test [8] was “inactive” in each case.
On to `CN(C1CCCCC1)C1CCCCC1`, for which the Potency entry in [1], in test [2], in test [3], in test [5], in test [6] and in test [7] was “inactive” in each case. Besides, the Potency result in test [8] was “inactive”. Further, in [4], the Potency is 3.17 µM (active).
On to `CON(C)C(=O)Nc1ccc(Cl)cc1`, for which the Potency result in [1], in [2], in test [3], in [4], in test [7] and in test [8] was “inactive” each time. Besides, the Potency in test [5] is 39.9 µM (active); in test [6] it was 7.1 µM (active).
Take `CNC(=O)Oc1cccc(N=CN(C)C)c1`: the Potency was 20 µM (active) in test [1]; 3.56 µM (active) in test [2]; 63.3 µM (active) in test [3]; 79.6 µM (active) in test [4]; 79.6 µM (active) in test [5]; 79.6 µM (active) in test [9]. Further, the Potency result in [7] and in test [8] was “inactive” in each case.
For `CCCCCl`, the Potency entry in test [1], in [2], in test [3], in [7] and in [8] was “inactive” each time. The Potency is 18.3 µM (active) in test [4], 41 µM (active) in [5] and 57.9 µM (active) in test [6].
As for `O=C(NC(=O)c1cc(F)c(F)cc1Cl)Nc1cc(F)ccc1N1CCC(C(=O)O)CC1`, the Potency entry in test [1], in test [2], in test [3], in test [4], in test [5] and in test [6] was “inactive” throughout. Besides, the Potency entry in test [7] and in test [8] was “inactive” each time.
Turning to `CCCCC1C(=O)NC(=O)N(C2CCCCC2)C1=O` (centres undefined), the Potency entry in test [1], in test [2], in test [3], in test [4], in [6] and in test [7] was “inactive” in each case. Also, the Potency result in test [8] was “inactive”. Also, in test [5], the Potency is 27.5 µM (active).
Regarding `CC(C)CCCCCCCOC(=O)c1ccccc1C(=O)OCCCCCCCC(C)C`, the Potency entry in test [1], in test [2], in [3], in test [4], in test [5] and in test [6] was “inactive” throughout. Also, the Potency entry in test [7] and in test [8] was “inactive” throughout.
Consider `Cc1nc(N(C)C)nc(OC(=O)N(C)C)c1C`, for which the Potency is 10 µM (active) in test [1]; 11.2 µM (active) in test [2]; 63.3 µM (active) in test [3]; 79.6 µM (active) in test [5]; 22.4 µM (active) in test [6]. For the same compound, the Potency entry in [4], in [7] and in test [8] was “inactive” each time.
As to `CC(C)(C#N)C(C)(C)C#N`, the Potency result in [1], in test [2], in [3], in test [4], in test [5] and in test [9] was “inactive” each time. In addition, the Potency entry in test [7] and in test [8] was “inactive” throughout.
For the compound `COC(=O)C1(O)c2ccccc2-c2ccccc21`, the Potency entry in test [1], in test [2], in test [3] and in test [4] was “inactive” each time. For the same compound, the Potency was 79.6 µM (active) in test [5] and 25.2 µM (active) in test [6].
